In the library only some 4.1% were active in any assay of this set; here they are far more common.
hcDAF-12 act: H. contortus DAF-12 activation, primary screen; HEK293 hcDAF-12 lit1-tk-luc reporter, luminescence; 0% DMSO, 100% Δ7-dafachronic acid; actives 1.4% (n = 370,000); activation, % at 6.8 µM;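 active means activation above the mean of all tested compounds plus 3 SD, cut at about 5.5% in these data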;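 further: 100% = response to 3 µM Δ7-dafachronic acid high control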
DAX1 inh-1: inhibitors of DAX1 repression of SF-1 activated StAR promoter. HEK293T StAR-luciferase reporter, SF-1/DAX-1 repression relief. inhibition, % at 6.8 µM. actives 1.1% (n = 370,000). AID 652010;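 active means inhibition above the mean over all tested compounds plus 3 SD, cut at about 3.6% in these data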;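 further: 0% = DAX-1 cells with DMSO and 100% = cells lacking DAX-1 with DMSO; higher inhibition means more luminescence from relief of DAX-1 repression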
hgDAF-12 ag: agonists of H. glycines DAF-12 nuclear receptor. HEK293 GAL4-hgDAF12 UAS-luciferase reporter, agonist luminescence; normalized to butyrate control. activation, % at 6.8 µM. actives 1.8% (n = 370,000). AID 687014;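 active means activation above a cutoff set at the mean of all screened compounds plus 3 SD, cut at about 10% in these data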;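 further: 0% = DMSO wells and 100% = sodium butyrate wells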
ssDAF12 agonist: S. stercoralis DAF-12 activation, primary screen. HEK293 ssDAF-12/GRIP1 lit1-tk-luc reporter, luminescence; % of 3 µM dafachronic acid response. activation, % at 6.8 µM. actives 1% (n = 370,000). AID 652126;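 active means activation above the mean over all tested compounds plus 3 SD, cut at about 0.9% in these data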;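 further: 0% = DMSO-only wells and 100% = 3 µM delta7-dafachronic acid wells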
DAX1 inh-2: inhibitors of human orphan nuclear receptor DAX1 (NR0B1); inhibition, % at 6.75 µM; HEK293 Gal4-DAX1 luciferase reporter, luminescence; actives 0.99% (n = 340,000);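 active means inhibition above the mean over all tested compounds plus 3 SD, cut at about 4.2% in these data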;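 further: 0% = DAX1-transfected cells with DMSO and 100% = empty-vector control cells with DMSO; inhibition shows as a rise in luminescence from relieved DAX1 repression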
DAX1 inh confirm: confirmation of human DAX1 (NR0B1) inhibitors; shares compounds with DAX1 inh-1; HEK293T StAR-promoter luciferase reporter, SF-1/DAX-1 repression; inhibition, % at 6.8 µM; actives 87% (n = 2,400); AID 652134;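 active means inhibition above the average of every tested compound plus 3 SD, cut at about 3.8% in these data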;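 further: 0% = DAX-1 cells with DMSO and 100% = no DAX-1 control cells with DMSO; active compounds raise luminescence by relieving repression of the StAR reporter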
Target sequence (P51843 whole entry, looked up): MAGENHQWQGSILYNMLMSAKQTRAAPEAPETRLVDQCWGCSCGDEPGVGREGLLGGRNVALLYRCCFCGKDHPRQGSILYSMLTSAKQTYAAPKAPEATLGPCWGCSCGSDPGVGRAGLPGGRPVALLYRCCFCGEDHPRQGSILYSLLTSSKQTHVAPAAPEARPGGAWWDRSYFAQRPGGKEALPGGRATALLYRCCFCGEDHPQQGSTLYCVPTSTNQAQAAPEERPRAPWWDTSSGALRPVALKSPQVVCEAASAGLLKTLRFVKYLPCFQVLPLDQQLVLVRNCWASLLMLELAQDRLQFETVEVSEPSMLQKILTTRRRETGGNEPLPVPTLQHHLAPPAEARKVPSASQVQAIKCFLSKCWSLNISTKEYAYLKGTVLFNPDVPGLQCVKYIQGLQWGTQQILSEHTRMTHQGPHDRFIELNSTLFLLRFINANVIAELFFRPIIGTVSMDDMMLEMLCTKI
SF1 AF2mut Luc: nonselective inhibitor or artifact in SF-1 mutant DAX1 counter-screen; shares compounds with DAX1 inh-1; HEK293 StAR-luciferase, SF-1 AF2 mutant, luminescence; inhibition, % at 6.8 µM; actives 78% (n = 2,400); AID 652136;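 active means inhibition above the mean of all tested compounds plus 3 SD, cut at about 3% in these data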;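 further: 0% = DAX-1 transfected cells with DMSO and 100% = cells without DAX-1 with DMSO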
* = called active by the depositor; · = not tested or not shown.

SMILES	hcDAF-12 act	DAX1 inh-1	hgDAF-12 ag	ssDAF12 agonist	DAX1 inh-2	DAX1 inh confirm	SF1 AF2mut Luc
Cc1ccccc1C(=O)N(C)[C@H]1C[C@H]2c3[nH]c4c(-c5ccc6c(c5)OCO6)cccc4c3CCN2C[C@H]1[C@H](C)O	-3	0	0	-1	·	·	·
CCNc1nc(NCC)n2c(SCC(=O)Nc3ccccc3F)nnc2n1	-2	4.5*	-4	-1	1	1	1
CC(=O)Nc1ccc(C(C)=NNC(=O)C2CCCC2)cc1	1	4.6*	3	0	·	-2	-1
Cc1cccc2sc(NC(=O)Cn3cccc3)nc12	-1	-1	2	-1	-1	·	·
COc1ccc(NC(=O)c2noc3c2CCC3)cc1	5	4.9*	13*	0	1	13*	6.0*
Cc1c(CCNC=O)cc(C)c2c3c(oc12)CCCC3	1	4.9*	7	0	5.3*	6.5*	5.8*
O=C(OCC(=O)N1CCCCCC1)c1ccccc1Br	5.7*	4.5*	12*	0	2	10*	5.3*
COc1ccccc1Cc1c(-c2ccc(C)cc2)nc2ccc(Br)cn12	6.3*	7.4*	23*	1	·	8.2*	5.6*
CC(Sc1nnc(-c2ccccc2F)o1)C(=O)Nc1ccc(N2CCOCC2)cc1 (configuration not stated)	1	1	1	-1	-1	·	·
O=C(N/N=C\c1ccoc1)c1ccco1	4	6.6*	8	-1	2	2	2
COc1cc2c(cc1OC)C(SC)=NC1(CCCC1)C2	-1	0	-2	-1	0	·	·
CCCCOc1ccc(C(=O)Nc2ccc3c(c2)OCO3)cc1	2	1	1	-1	2	·	·
CCCCCCC/C=C(\C)[C@@H](O)[C@@H](C)C(=O)N1CCC[C@@H]1C(=O)O	2	·	-1	-2	·	·	·
Cc1cccc(C#Cc2ccccc2)n1	3	4.9*	11*	0	1	7.3*	4.9*
COP(=O)(CC(=O)O)C(CC(C)C)NC(=O)OCc1ccccc1 (configuration not stated)	-3	0	1	-1	·	·	·
Nn1c(SCC(=O)Nc2cccc3ccccc23)nnc1-c1cc(-c2ccc(Cl)cc2)n[nH]1	2	0	-2	0	·	·	·
O=C(NNC(=S)Nc1cccc(Cl)c1)c1ccccc1	3	5.3*	6	0	1	4.8*	4.0*
CCN(CC)S(=O)(=O)c1ccc(OC)c(NC(=O)c2cc([N+](=O)[O-])ccc2N2CCOCC2)c1	-2	0	2	-1	2	·	·
CN1CCC[C@H]1CCNc1ccc2c(=O)c3ccccc3n(C)c2c1	5	8.1*	9	0	1	15*	9.6*
COc1ccccc1-c1ccc2c(c1)O[C@@H](CN(C)C(=O)c1ccncc1)[C@H](C)CN([C@@H](C)CO)S2(=O)=O	1	-2	-3	-1	-1	·	·
COc1ccc(Cl)cc1C(=O)NNC(=O)COC(=O)c1cccs1	0	6.4*	0	-1	0	0	0
CN(C)c1cccc(C(=O)N/N=C/c2ccccc2F)c1	4	8.5*	12*	0	-2	8.7*	1
NC(=O)c1cc2ccccc2o/c1=N/NC(=O)c1cccs1	0	-2	3	-1	1	·	·
CCCCCCCN(c1ccccc1)C1C[C@H]2CCCC(=O)N3CC[C@@H](C1)[C@@H]23 (some centres not stated)	1	0	0	-1	·	·	·
Cc1c(C(=O)NCCCN2CCCCC2)oc2ccc3c(c12)C(O)CC1(CCCCC1)O3 (configuration not stated)	-1	5.7*	0	-1	0	1	-1
SMILES	hcDAF-12 act	DAX1 inh-1	hgDAF-12 ag	ssDAF12 agonist	DAX1 inh-2	DAX1 inh confirm	SF1 AF2mut Luc
O=C(O)c1cccc2c1C(=O)N(c1ccccc1)C2	0	0	0	-1	0	·	·
Cc1ccc2c(c1)N(CCCC(=O)NCc1cccs1)C(=O)CO2	-3	0	1	-2	·	·	·
Clc1ccc(CNCC2CCCO2)cc1 (configuration not stated)	-1	1	-3	0	1	·	·
COc1cccc2sc3cc(NCCCN4CCOCC4)ccc3c(=O)c12	-1	0	-4	-2	-1	·	·
O=C(Nc1ccc(Cl)cn1)c1ccc2nccnc2c1	1	6.4*	7	1.6*	1	4.5*	2
COc1ccc(O)c(C(=O)CC(=O)c2ccncc2)c1	1	4.7*	12*	-1	2	5.7*	3.6*
O=C(Nc1ccc2c(c1)CCC2)C1CCN(c2c3c(nc4ncnn24)CCC3)CC1	-5	-3	-6	-3	-3	·	·
CCOC(=O)N1CCN(C(=O)C[C@H]2C[C@@]3(C(=O)OCC)CCCC4=C3N(CCC4)C2=O)CC1	0	0	-2	-1	·	·	·
Cn1cccc1C(=O)OCC(=O)Nc1ccc2c(c1)OCCO2	4	7.1*	11*	0	0	12*	7.0*
O=C1CCCc2nc(N3CCN(C(=O)c4ccco4)CC3)ncc21	2	5.7*	5	1	2	5.9*	3.4*
Cc1cccc(C)c1C(O)c1ncc(-c2ccccc2F)[nH]1 (configuration not stated)	-1	-1	4	-2	·	·	·
Cc1nn(-c2ccccc2)c(Cl)c1/C=N/NC(=O)c1ccn[nH]1	5.8*	14*	13*	0	0	8.8*	5.8*
C[C@@H]1ON(C)[C@H]2C[C@H]3c4[nH]c5c(-c6ccc7c(c6)OCO7)cccc5c4CCN3C[C@@H]12	-1	0	0	-1	·	·	·
CCCNC(=O)c1noc2c1CCc1ccccc1-2	2	4.5*	8	0	0	2	3.0*
CCn1cc(Cl)c(C(=O)Nc2ccc3c(c2)OCCO3)n1	2	6.1*	13*	1	1	9.7*	5.5*
Cc1ccc(-c2csc(/C(C#N)=C(\O)CCl)n2)cc1	1	5.1*	12*	-2	0	3	2
O=C(Nc1ncc(Cc2cccc(Cl)c2)s1)c1cccs1	2	1	7	-1	1	·	·
